# Values of other authors, collected in PubChem BioAssay AID977608.
# Hit rate of the full screen: of about 4,300 compounds, about 4,300 (100%) were called active. Cut-off not given; nearly all actives show IC50 up to about 1400 µM. The set was probably picked from earlier hits. Some of the results follow. Starred links: 1 amine or outer side, 2 acyl side, 3 side chain; linkers in the order of their positions; H or OH if unused. Positions of bridges follow the written chain, without caps; N, C: chain ends. Non-standard residues stand in square brackets, D forms with d. Residues, ends and D or L forms follow the SMILES beside them. X1 = O=C([C@H](Cc1ccc(C(F)(F)[P+](O)(O)O)cc1)N[*:1])[*:2]; Nle(6-ylidene) = O=C([C@H](CCCC=[*:3])N[*:1])[*:2]; Abu = CC[C@H](N)C(=O)O
# Experiment: literature IC50 values for PDB complexes, PDB-derived complexes (AID 977608)
# Conditions: PDB protein-ligand complexes
compound,measurement,setting,value
Cc1c(C(=O)O)cccc1-c1nc2nc(N)nc(OCC3CCCCC3)c2[nH]1,IC50,"protein: CYCLIN-DEPENDENT KINASE 2, CDK2, PDB entry 4cfu",100000 nM (active)
CNC(=O)NC(N)NCCC[C@H](NC(=O)Cn1nncc1CO/N=C/c1ccnc2ccccc12)C(=O)N(Cc1ccccc1)Cc1ccccc1 (stereo partly drawn),IC50,"protein: Chitinase B, PDB entry 3wd1",22 nM (active)
CNC(=O)NC(N)NCCC[C@H](NC(=O)CN=[N+]=[N-])C(=O)N(Cc1ccccc1)Cc1ccccc1 (stereo partly drawn),IC50,"protein: Chitinase B, PDB entry 3wd2",580 nM (active)
C[C@H](NC(=O)[C@@H](N)CCC(=O)O)C(=O)N[C@@H](CCC(N)=O)C(=O)N[C@@H](Cc1ccc(C(F)(F)[P+](O)(O)O)cc1)C(=O)N[C@@H](CCC(N)=O)C(=O)N1CCC[C@H]1C(=O)O (H-EAQ[X1]QP-OH),IC50,"protein: TYROSINE-PROTEIN PHOSPHATASE NON-RECEPTOR TYPE 1, PTP1B, PDB entry 3zmq",360 nM (active)
CC(C)C[C@H](NC(=O)[C@H](CCCCN)NC(=O)[C@H](CCC(=O)O)NC(=O)[C@H](Cc1ccc(O)cc1)NC(=O)[C@H](C)NC(=O)[C@@H]1CCCN1C(=O)[C@@H]1CCCN1C(=O)[C@H](C)N)C(=O)N[C@@H](CO[P+](O)(O)O)C(=O)N[C@@H](C)C(=O)N[C@@H](CCC(=O)O)C(=O)N[C@@H](CCC(N)=O)C(=O)N[C@@H](CO)C(=O)N1CCC[C@H]1C(=O)N1CCC[C@H]1C(=O)O,IC50,"protein: MHC class II molecule HLA-DR1, PDB entry 3l6f",102 nM (active)
H-DVFYPYPYASGS-OH,IC50,"protein: concanavalin A(ConA), PDB entry 1jyi",100000 nM (active)
H-SIGKAFKILGYPD-OH,IC50,"protein: G Protein Beta:Gamma Heterodimer, PDB entry 1xhm",470 nM (active)
CC(C)C[C@H](NC(=O)CNC(=O)[C@@H](NC(=O)[C@@H](NC(=O)[C@H](C)NC(=O)[C@@H]1CCCN1C(=O)[C@@H](N)CC(C)C)C(C)C)C(C)C)C(=O)N[C@@H](CO)C(=O)N1CCC[C@H]1C(=O)NCC(=O)N[C@@H](CCC(=O)O)C(=O)N[C@@H](CCC(N)=O)C(=O)N[C@@H](CCC(=O)O)C(=O)N[C@@H](Cc1ccc(O)cc1)C(=O)O,IC50,"protein: HLA-B*3501, PDB entry 1xh3",3100 nM (active)
C[C@H](N)C(=O)N[C@@H](Cc1ccc(C(F)(F)[P+](O)(O)O)cc1)C(=O)N[C@@H](C)C(=O)O,IC50,"protein: TYROSINE-PROTEIN PHOSPHATASE NON-RECEPTOR TYPE 1, PTP1B, PDB entry 3zmp",2130 nM (active)
CC[C@H](C)[C@H](NC(=O)[C@H](Cc1c[nH]cn1)NC(=O)[C@H](C)NC(=O)[C@H](CCC(N)=O)NC(=O)[C@@H](NC(=O)[C@H](CCCN=C(N)N)NC(=O)[C@@H]1CCC/C=C\CCC[C@H](NC(=O)[C@H](CC(N)=O)NC(=O)[C@H](CCCCN)NC(C)=O)C(=O)N2CCC[C@H]2C(=O)N[C@@H](CO)C(=O)N[C@@H](CC(C)C)C(=O)N1)C(C)C)C(=O)N[C@@H](CCCN=C(N)N)C(=O)N[C@@H](CCCCN)C(=O)N[C@@H](CCCCN)C(=O)N[C@@H](CCSC)C(=O)N[C@H](C(=O)O)C(C)C (Ac-KN[Nle(6-ylidene)]PSL[Nle(6-ylidene)]RVQAHIRKKMV-OH; staple (Z) 3-7),IC50,"protein: Myosin A tail domain interacting protein, MTIP from Plasmodium falciparum, PDB entry 4mzj",1600 nM (active)
CC[C@H](NC(=O)[C@H](CCCCN)NC(=O)[C@H](CCCN=C(N)N)NC(=O)[C@@H]1CCC/C=C\CCC[C@H](NC(=O)[C@H](CCCN=C(N)N)NC(=O)[C@H](CC(C)C)NC(=O)[C@H](CC(C)C)NC(=O)[C@H](CO)NC(=O)[C@@H]2CCCN2C(=O)[C@@H](NC(=O)[C@H](CC(N)=O)NC(=O)[C@H](CCCCN)NC(C)=O)[C@@H](C)CC)C(=O)N[C@@H](CCC(N)=O)C(=O)N[C@@H](C)C(=O)N[C@@H](Cc2c[nH]cn2)C(=O)N1)C(=O)N[C@@H](CCSC)C(=O)N[C@H](C(=O)O)C(C)C (Ac-KNIPSLLR[Nle(6-ylidene)]QAH[Nle(6-ylidene)]RK[Abu]MV-OH; staple (Z) 9-13),IC50,"protein: Myosin A tail domain interacting protein, MTIP from Plasmodium falciparum, PDB entry 4mzk",4900 nM (active)
Cc1ccc(-c2cnc(Nc3ccc(OCCCN4CCN(C)CC4)cc3)c(C(N)=O)n2)cc1C,IC50,"protein: DNA GYRASE SUBUNIT B, PDB entry 4b6c",690 nM (active)
Nc1ncnc2c1ncn2[C@@H]1O[C@H](CO[P+](O)(O)O)[C@@H](O)[C@H]1O,IC50,"protein: Bis(5'-adenosyl)-triphosphatase ENPP4, PDB entry 4lqy",129000 nM (active)
same,IC50,"protein: Sus scrofa FRUCTOSE-1,6-BISPHOSPHATASE, PDB entry 1fpi",1300 nM (active)
same,IC50,"protein: human liver fructose-1,6-bisphosphatase (FBPase), PDB entry 1fta",440 nM (active)
Nc1ncnc2c1ncn2[C@@H]1O[C@H](CO[P+](O)(O)O[P+](O)(O)N[P+](O)(O)O)[C@@H](O)[C@H]1O,IC50,"protein: Microcin-J25 export ATP-binding/permease protein McjD, PDB entry 4pl0",39500 nM (active)
Nc1ncnc2c1ncn2[C@@H]1O[C@H](CSCC[C@H](N)C(=O)O)[C@@H](O)[C@H]1O,IC50,"protein: Catechol O-methyltransferase COMT, PDB entry 4pyn",30000 nM (active)
same,IC50,"protein: Catechol O-methyltransferase COMT, PDB entry 4pyo",30000 nM (active)
Nc1ncnc2c1ncn2[C@@H]1O[C@H](CO[P+](O)(O)O[P+](O)(O)OC[C@H]2NC[C@H](O)[C@@H]2O)[C@@H](O)[C@H]1O,IC50,"protein: mouse poly(ADP-ribose) glycohydrolase (PARG) catalytic domain, PDB entry 4na4",120 nM (active)
CC#C[C@H]1CN(S(=O)(=O)c2ccc(N)nc2)CCN1c1ccc([C@](O)(CCCC)C(F)(F)F)cc1,IC50,"protein: Glucokinase regulatory protein hGKRP, PDB entry 4ohk",5 nM (active)
NC(=O)c1ccc(Nc2nc(N)c(C(O)c3cccnc3)s2)cc1 (stereo not drawn),IC50,"protein: Cyclin-dependent kinase 2, PDB entry 3rk7",200 nM (active)
Nc1nc(Nc2ccccc2)sc1C(O)c1ccccc1 (stereo not drawn),IC50,"protein: Cyclin-dependent kinase 2, PDB entry 3qtr",930 nM (active)
Nc1nc(Nc2ccccc2)sc1C(O)c1cccnc1 (stereo not drawn),IC50,"protein: Cyclin-dependent kinase 2, PDB entry 3qtw",650 nM (active)
Nc1nc(Nc2ccc(C(=O)O)cc2)sc1C(O)c1cccnc1 (stereo not drawn),IC50,"protein: Cyclin-dependent kinase 2, PDB entry 3rk5",4000 nM (active)
Nc1nc(Nc2ccccc2)sc1C(O)c1cccc(C(F)(F)F)c1 (stereo not drawn),IC50,"protein: Cyclin-dependent kinase 2, PDB entry 3rpr",100000 nM (active)
Cc1cc2c(C3=CCC=NC3=O)c(C(=O)O)n(Cc3cnc4ccccc4c3)c2cc1F,IC50,"protein: RNA-directed RNA polymerase, PDB entry 4mz4",13 nM (active)
Cc1cccnc1-n1nc(-c2ccccc2)nc1C1C=NC(=O)C(Cl)=C1 (stereo not drawn),IC50,"protein: Bromodomain-containing protein 4, PDB entry 4mep",4700 nM (active)
CC(C)c1cc2c(-c3ccc(S(=O)(=O)NC4CCS(=O)(=O)CC4)cc3)ccnc2[nH]1,IC50,"protein: Human Jnk1 alpha kinase, PDB entry 4awi",1000 nM (active)
